Measurements: PubChem BioAssay (EPA / NIEHS)
Results filed as inconclusive are left out. Activity calls are given as the source filed them. The calls were made as follows: active = hit-call score of the fitted dose curve at least 0.9, where 1 is the maximum; inconclusive = response in the unintended direction; inactive = score below 0.9.

Molecular target: bovine Dopamine Receptor (DR), Non-selective Binding, DRD1 (gene 281125) (UniProt Q95136)
Assay: NVS_GPCR_bDR_NonSelective: NovaScreen (NVS) G Protein-Coupled Receptor Assay for bovine Dopamine Receptor (DR), Non-selective Binding (AID 2283241)
Method in brief: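 Filter-based radioligand binding with bovine striatal membrane, incubated 1 h; DMSO as negative baseline. Initial duplicate single-point test at 25 uM preceded concentration series for actives.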

Chain of bovine Dopamine Receptor (DR), Non-selective Binding, DRD1 (gene 281125) (Q95136 whole entry, looked up): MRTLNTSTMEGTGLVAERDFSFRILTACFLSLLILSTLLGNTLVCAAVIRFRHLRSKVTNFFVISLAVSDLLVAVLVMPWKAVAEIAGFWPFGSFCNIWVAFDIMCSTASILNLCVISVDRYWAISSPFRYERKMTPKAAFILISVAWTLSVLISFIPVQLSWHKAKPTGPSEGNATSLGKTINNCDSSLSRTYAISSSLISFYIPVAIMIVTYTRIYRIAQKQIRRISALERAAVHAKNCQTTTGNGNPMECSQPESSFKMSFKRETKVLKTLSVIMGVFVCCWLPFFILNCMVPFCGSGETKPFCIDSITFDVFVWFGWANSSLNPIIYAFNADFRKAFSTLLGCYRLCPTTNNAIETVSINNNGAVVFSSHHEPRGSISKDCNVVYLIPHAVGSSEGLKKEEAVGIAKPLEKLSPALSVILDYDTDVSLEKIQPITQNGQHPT

Structure (SMILES) | AC50
CCC[CH2][Sn]([Cl])([CH2]CCC)[CH2]CCC | 9.14 µM (active)
[Cl-].[Cl-].[Hg+2] | 11.6 µM (active)
O=C(N[C@H](c1ccccc1)[C@@H]1CN2CCC1CC2)c1c(Cl)ccc(C(F)(F)F)c1Cl | 29.1 µM (active)
CCOC(=O)[C@]1(c2ccccc2)Oc2ccccc2[C@@H]1N | 1.04 µM (active)

Molecular target: rat Monoamine Oxidase, MAO-B, Peripheral (MAOBP), Maob (gene 25750) (UniProt P19643)
Sequence (P19643 whole entry, looked up): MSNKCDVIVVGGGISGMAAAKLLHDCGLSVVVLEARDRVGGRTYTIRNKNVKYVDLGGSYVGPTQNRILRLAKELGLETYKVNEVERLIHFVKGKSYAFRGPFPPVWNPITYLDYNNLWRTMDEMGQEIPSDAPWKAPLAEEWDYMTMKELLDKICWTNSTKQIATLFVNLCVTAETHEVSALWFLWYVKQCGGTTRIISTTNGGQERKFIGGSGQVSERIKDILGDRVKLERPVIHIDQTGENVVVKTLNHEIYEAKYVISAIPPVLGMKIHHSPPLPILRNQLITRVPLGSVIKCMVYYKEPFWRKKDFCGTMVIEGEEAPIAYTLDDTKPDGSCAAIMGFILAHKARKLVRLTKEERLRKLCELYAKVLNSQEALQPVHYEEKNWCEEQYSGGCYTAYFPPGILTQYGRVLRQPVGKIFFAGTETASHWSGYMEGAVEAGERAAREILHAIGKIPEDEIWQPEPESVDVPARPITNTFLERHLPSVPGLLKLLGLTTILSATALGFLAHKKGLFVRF
Assay: NVS_ENZ_rMAOBP: NovaScreen (NVS) Enzymatic Assay for rat Monoamine Oxidase, MAO-B, Peripheral (MAOBP) (AID 2283242)

Structure (SMILES) | outcome | AC50
Nc1cc(Cl)cc(C(=O)O)c1Cl | inactive | 
CC(C)(O)c1cnn2c(-c3ccc(F)c(-c4c(F)cccc4C#N)c3)cnc2n1 | inactive | 
CC(C)COC(=O)c1ccccc1C(=O)OCC(C)C | inactive | 
[Cl-].[Cl-].[Hg+2] |  | 9.04 µM (active)
ClC1=C(Cl)[C@]2(Cl)[C@H]3[C@H]([C@@H]4C=C[C@H]3C4)[C@@]1(Cl)C2(Cl)Cl | inactive | 
CO[C@@H]1[C@H](OC(=O)NC(=O)CCl)CC[C@]2(CO2)[C@H]1[C@@]1(C)O[C@@H]1CC=C(C)C | inactive | 
Clc1ccc(Cl)c(Cl)c1 | inactive | 
Cc1cc(N=Nc2ccccc2C)ccc1N | inactive | 
Cn1cc(-c2ccccc2)c(=O)c(-c2cccc(C(F)(F)F)c2)c1 | inactive | 
CCOC(=O)[C@]1(c2ccccc2)Oc2ccccc2[C@@H]1N |  | 2.44 µM (active)
Nc1ccc(N=Nc2ccccc2)cc1 | inactive | 
CN(C)c1ccc(C(=O)c2ccc(N(C)C)cc2)cc1 |  | 18.6 µM (active)

Molecular target: Adenosine receptor A1 (Bos taurus) (UniProt P28190)
Sequence (P28190 whole entry, looked up): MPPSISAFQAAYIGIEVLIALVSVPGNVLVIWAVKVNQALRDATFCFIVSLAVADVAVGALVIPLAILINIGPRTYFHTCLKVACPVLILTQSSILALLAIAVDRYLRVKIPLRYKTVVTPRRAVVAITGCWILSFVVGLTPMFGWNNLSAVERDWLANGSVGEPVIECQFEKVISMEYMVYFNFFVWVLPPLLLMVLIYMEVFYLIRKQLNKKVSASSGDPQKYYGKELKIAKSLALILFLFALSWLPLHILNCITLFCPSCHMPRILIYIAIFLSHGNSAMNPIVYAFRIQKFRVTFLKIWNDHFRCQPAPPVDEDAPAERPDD
Assay: NVS_GPCR_bAdoR_NonSelective: NovaScreen (NVS) G Protein-Coupled Receptor Assay for bovine Adenosine Receptor (AdoR), Non-selective Binding (AID 2283244)
Method in brief: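 Cell-free binding with membranes from bovine striatum: radioligand displaced by test chemical, read after 1 h by filtration and scintillation. Single-point 25 uM duplicate primary, 50 uM top concentration in follow-up curves, DMSO baseline.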

Structure (SMILES) | outcome | AC50
CS(=O)(=O)NC(=O)c1cc(Oc2ccc(C(F)(F)F)cc2Cl)ccc1[N+](=O)[O-] | inactive | 
O=[N+]([O-])C(Br)(CO)CO |  | 16.5 µM (active)
CCOc1cccc(C2(N3CCN(c4ccccc4)CC3)CCC(C)CC2)c1 (stereo not given) | inactive | 
[Cl-].[Cl-].[Hg+2] |  | 19.1 µM (active)
CCCCCCCCCCCCCN1CC(C)OC(C)C1 (stereo not given) | inactive | 
Nc1ccc(Cl)cc1N | inactive | 
Nc1ccc(N=Nc2ccccc2)cc1 |  | 25 µM (active)

Tested on: not listed separately
Assay: NVS_GPCR_bNPY_NonSelective: NovaScreen (NVS) G Protein-Coupled Receptor Assay for bovine Neuropeptide Y (NPY) Receptor, Non-selective Binding (AID 2283245)
Description: NVS_GPCR_bNPY_NonSelective is a biochemical, single-readout assay that uses extracted gene-proteins from Bovine hippocampal membranes in a tissue-based cell-free assay. Measurements were taken 1 hour after chemical dosing in a 96-well plate.NVS_GPCR_bNPY_NonSelective is one of one assay component(s) measured or calculated from the NVS_GPCR_bNPY_NonSelective assay. It is designed to make measurements of radioligand binding, a form of binding reporter, as detected with scintillation counting signals by Filter-based radiodetection technology.Data from the assay component NVS_GPCR_bNPY_NonSelective was analyzed into 1 assay endpoint. This assay endpoint, NVS_GPCR_bNPY_NonSelective, was analyzed in the positive analysis fitting direction relative to DMSO as the negative control and baseline of activity. Using a type of binding reporter, loss-of-signal activity can be used to understand changes in the binding as they relate to the gene NPY. Furthermore, this assay endpoint can be referred to as a primary readout, because the performed assay has only produced 1 assay endpoint. To generalize the intended target to other relatable targets, this assay endpoint is annotated to the gpcr intended target family, where the subfamily is rhodopsin-like receptor.
Binding assays used specific radioligands (tritiated, iodinated) with non-radioactive competitive displacement ligands in agonist or antagonist protocols (as indicated) and various reference compounds and inhibitors to titrate specific binding to receptors and transporters. Most enzyme assays (CYPs, kinases, phosphatases, proteases, HDACs) used recombinant protein and specific substrates (fluorescence mostly, some colorimetric and radioactive) and inhibitors, followed by a biochemical separation of substrate and product. All assays for the biochemical HTS were initially run in duplicate at a single concentration (10 uM for CYP450 assays and 25 uM for all others). Assay-chemical combinations meeting a pre-defined threshold (e.g., 30% inhibition and other criteria defined below) were then run in singleton concentration-response format with maximum concentration of 20 uM for CYPs and 50 uM for all others. Each assay was run with positive and negative controls, and concurrent controls on every plate. The follow-up (secondary) screen tested active chemical-pairs in concentration series, as well as a few additional assays not tested in the primary screen, some selected negative inactives, and several cases re-run in the concentration series for confirmatory purposes.

Structure (SMILES) | AC50 | outcome
CCC[CH2][Sn]([Cl])([CH2]CCC)[CH2]CCC | 3.07 µM (active) | 
CCCCCCCCn1sccc1=O |  | inactive
[Cl-].[Cl-].[Hg+2] | 12 µM (active) | 
O=C(Nc1ccccc1)c1ccccc1I |  | inactive

Tested on: bovine Histamine 1 Receptor (H1), gene 281231
Assay: NVS_GPCR_bH1: NovaScreen (NVS) G Protein-Coupled Receptor Assay for bovine Histamine 1 Receptor (H1) (AID 2283246)
Method in brief: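 Hits from a 25 uM duplicate primary screen were retested in concentration series (top 50 uM); binding measured as scintillation-counted displacement of radioligand from bovine cerebellar membranes after 1 h, normalised to DMSO.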

Structure (SMILES) | outcome | AC50
C[C@]12C=CC3=C4CCC(=O)C=C4CC[C@H]3[C@@H]1CC[C@@H]2O | inactive | 
Cc1cc(N=Nc2ccccc2C)ccc1N | inactive | 
CCOC(=O)[C@]1(c2ccccc2)Oc2ccccc2[C@@H]1N |  | 7.49 µM (active)
